18 molecules from PubChem BioAssay (NCATS) can be followed below.

Where “and” joins values, the source holds several entries; their conditions need not be identical. Equal values may be shown once. Inconclusive results are not listed. Calls of active or inactive are those of the source. Unless noted, calls come from the whole dose curve; as a rule, active = well fitted curve in the direction sought with a large enough effect; inconclusive = small, poorly fitted or top-dose-only effect, or another doubt; inactive = no such curve, though single readings can be large; an effect the other way counts as inactive or inconclusive.

Experiment [1] can be described thus: HPAF-II Cancer Cell Toxicity qHTS against the NCATS CANVASS Library (AID 1347346). Note: nearly all actives have a fitted effect of over 55% in size. Note: potency is the fitted concentration of half-maximal effect. Put shortly: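 First, HPAF-II cells are plated (1000 cells/well) and held 4 h at 37 degrees C. Next, compounds are pin-transferred as an 11-point series. After 72 h, CellTiter-Glo is added and luminescence measured.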
For orientation: In qHTS, concentration-response curves come from the screen itself.

The nature of experiment [2]: Panc-1005 Cancer Cell Toxicity qHTS against the NCATS CANVASS Library (AID 1347349). Note: nearly all actives have a fitted effect of over 60% in size. Note: potency is the fitted concentration of half-maximal effect. In a few lines:
(§1)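 Viability read-out: CellTiter-Glo luminescence after 72 h compound exposure at 37 °C/5% CO2. Cells plated at 1000/well, 4 h pre-incubation; 11-point titration. Bortezomib served as control.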

The nature of experiment [3]: HEK-293 Cancer Cell Toxicity qHTS against the NCATS CANVASS Library (AID 1347355). Note: potency is the fitted concentration of half-maximal effect; nearly all actives have a fitted effect of over 65% in size. In a few lines: (§2)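 First, 1000 cells go into each well and rest for 4 hours. Next, an 11-point dilution range is pinned in. Plates then incubate 72 hours before CellTiter-Glo addition and luminescence reading.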
Experiment [4] is described as follows: SDT Cancer Cell Toxicity qHTS against the NCATS CANVASS Library (AID 1347365). Note: nearly all actives have a fitted effect of over 60% in size. Note: potency is the fitted concentration of half-maximal effect. In a few lines: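 Cytotoxicity is measured from cellular ATP: compounds in an 11-point concentration series are pinned onto SDT cells, incubated 72 hr at 37C, then CellTiterGlo is added and luminescence read.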
Experiment [5] can be described thus: qHTS for Hypoxia signaling pathway (HIF-1) antagonists against the NCATS CANVASS Library (AID 1347374).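 For activity change, negative = inhibition: HRE-bla ME-180 cells stimulated with cobalt chloride to stabilize HIF-1alpha; % is set by controls: 0 for no effect and ±100 for the full control effect.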 Note: nearly all actives have a fitted effect of over 60% in size. Note: potency is the fitted concentration of half-maximal effect. Put shortly: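 Antagonism scored as loss of CoCl2-driven (60 uM stock added) HRE beta-lactamase signal, read by CCF4 FRET at 460/530 nm. Compounds were tested in an 11-point series on ME-180 reporter cells for 17 hrs at 37C, with parallel CellTiter-Glo cytotoxicity.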

Experiment [6] is described as follows: qHTS for Hypoxia signaling pathway (HIF-1) agonists against the NCATS CANVASS Library (AID 1347375). Note: 0% is about no effect. In a few lines: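 Cells plated and rested 5 h, compounds pinned in DMSO across 11 concentrations, incubated 17 h at 37C, loaded with CCF4-AM for 2 h, fluorescence read at 460 and 530 nm, then CellTiter-Glo luminescence measured for viability and normalization.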

The nature of experiment [7]: DH5-alpha competent E. coli microbial cell viability qHTS against the NCATS CANVASS Library (AID 1347377). As to conditions: outcome: dose series up to 46.1 µM unless noted. In a few lines: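 Bacteria were dispensed at 0.2 OD, then compounds were pin-transferred. Plates were incubated overnight at 37C, after which BacTiter-Glo was added and luminescence measured 20 min later.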

The nature of experiment [8]: qHTS for Antimalaria activity screened against the NCATS CANVASS Library (AID 1347380).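 For activity change, negative = inhibition: Plasmodium falciparum strain Dd2 asexual parasites grown in red blood cells.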 Note: nearly all actives have a fitted effect of over 40% in size. Note: potency is the fitted concentration of half-maximal effect. Put shortly:
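Compounds are titrated over 11 concentrations onto Dd2 parasite cultures (0.3% parasitemia, 2.5% hematocrit). Growth over 72 h at 37C in low oxygen is measured as SYBR Green DNA fluorescence after lysis.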

Experiment [9] can be described thus: Vero-766 cells viability qHTS against the NCATS CANVASS Library: Counterscreen for Zika virus inhibition assay (AID 1347394). Note: nearly all actives have a fitted effect of over 60% in size. Note: potency is the fitted concentration of half-maximal effect. Put shortly: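 CellTiter-Glo luminescence, lower signal indicating cytotoxicity. Vero 766 cells without Zika virus, 1000 cells/well, plated overnight, then treated 72 h at 37C across an 11-point series.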
The nature of experiment [10]: U-118MG Cancer Cell Toxicity qHTS against the NCATS CANVASS Library (AID 1347351). Note: potency is the fitted concentration of half-maximal effect. Put shortly:
as §1

The nature of experiment [11]: COV-362 Cancer Cell Toxicity qHTS against the NCATS CANVASS Library (AID 1347352). Note: potency is the fitted concentration of half-maximal effect. In a few lines:
as §2

Experiment [12] in a line: A2780 Cisplatin Sensitive Ovarian Cancer Cell Toxicity qHTS against the NCATS CANVASS Library (AID 1347353). Put shortly:
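Cells are plated at 750 per well and rest for 4 hours. Compounds are added across eleven concentrations, and incubated 72 hours before ATP is quantified by luminescence.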

Experiment [13] in a line: Viability qHTS for inhibitors of the SERCaMP assay screened against the NCATS CANVASS Library (AID 1347400). Note: nearly all actives have a fitted effect of over 70% in size. Note: potency is the fitted concentration of half-maximal effect. In a few lines:
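Seed SH-SY5Y-GLuc SERCaMP MJH297 cells at 1000 per well, incubate 4 h, add compounds across an 11-point range, incubate 48 h at 37C, then add CellTiter-Glo and read luminescence.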

Experiment [14] can be described thus: UWB1.289 Cancer Cell Toxicity qHTS against the NCATS CANVASS Library (AID 1347347). Note: nearly all actives have a fitted effect of over 60% in size. Note: potency is the fitted concentration of half-maximal effect. In a few lines: as §1
The target of experiment [15] is Cytochrome P450 3A4 (Homo sapiens) (UniProt P08684). Kind of experiment: qHTS Assay for Activators of Cytochrome P450 3A4 (AID 885). Note: nearly all actives have a fitted effect of over 65% in size. Put shortly: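 Using 20nM recombinant human CYP3A4 in potassium phosphate (200mM), substrate Luciferin-PPXE at 25uM, luminescent luciferin detection followed a 60-min RT NADPH reaction; data scaled to 57 uM ketoconazole.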
The nature of experiment [16]: qHTS Assay for Lipid Storage Modulators (AID 1519; calls by dose curve; for activity change, negative = inhibition: % is set by controls: 0 for no effect and ±100 for the full control effect). The settings on record: Drosophila S3 cells, BODIPY lipid droplet/cell ratio, laser cytometry, cells loaded with oleic acid. Put shortly:
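Cells seeded at 5,000 per well were treated with compounds over a concentration series and loaded with oleic acid (400 uM, as added). Lipid droplet fluorescence (488 nm excitation, 500-530 nm channel) was read by laser-scanning cytometry and normalized to 20 uM Triacsin C.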

Experiment [17] is described as follows: OV-SAHO Cancer Cell Toxicity qHTS against the NCATS CANVASS Library (AID 1347348). Note: nearly all actives have a fitted effect of over 55% in size. Note: potency is the fitted concentration of half-maximal effect. Put shortly: as §1
Experiment [18] has as its target ATP-dependent 6-phosphofructokinase (Trypanosoma brucei brucei) (UniProt O15648). Kind of experiment: qHTS Assay to Find Inhibitors of T. brucei phosphofructokinase: hit validation (AID 492961). Note: % is set by controls: 0 for no effect and ±100 for the full control effect. In a few lines: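 Luminescence from ADP-Glo reports ADP generated as T. brucei PFK (1.25 nM) phosphorylates 0.5 mM fructose-6-phosphate using 0.1 mM ATP. Reactions ran 45 min at room temperature, pH 8.0.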

The nature of experiment [19]: qHTS profiling for inhibitors of Plasmodium falciparum proliferation (AID 504749).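 For activity, negative = inhibition: 0% = DMSO vehicle and full inhibition = artemisinin control.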 For all read-outs here: nearly all actives have a fitted effect of over 60% in size. Note: potency is the fitted concentration of half-maximal effect. As to conditions: P. falciparum in erythrocytes, SYBR Green DNA, 72 h; for activity, negative = inhibition: at 28.7 µM (top of the series). In a few lines:
(§3)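 Each compound contacts P. falciparum-infected red blood cells for 72 h at 37 C; lysis buffer (Tris, EDTA, saponin, Triton X, SYBR Green I) is added and fluorescence measured next morning; values normalized to controls.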

A further experiment relates to DFO2036. Described as above. As to conditions: P. falciparum in erythrocytes, SYBR Green DNA, 72 h; series mostly up to 28.7 µM. Put shortly:
as §3

ATP-dependent 6-phosphofructokinase (Trypanosoma brucei brucei), sequence (O15648 whole entry, looked up): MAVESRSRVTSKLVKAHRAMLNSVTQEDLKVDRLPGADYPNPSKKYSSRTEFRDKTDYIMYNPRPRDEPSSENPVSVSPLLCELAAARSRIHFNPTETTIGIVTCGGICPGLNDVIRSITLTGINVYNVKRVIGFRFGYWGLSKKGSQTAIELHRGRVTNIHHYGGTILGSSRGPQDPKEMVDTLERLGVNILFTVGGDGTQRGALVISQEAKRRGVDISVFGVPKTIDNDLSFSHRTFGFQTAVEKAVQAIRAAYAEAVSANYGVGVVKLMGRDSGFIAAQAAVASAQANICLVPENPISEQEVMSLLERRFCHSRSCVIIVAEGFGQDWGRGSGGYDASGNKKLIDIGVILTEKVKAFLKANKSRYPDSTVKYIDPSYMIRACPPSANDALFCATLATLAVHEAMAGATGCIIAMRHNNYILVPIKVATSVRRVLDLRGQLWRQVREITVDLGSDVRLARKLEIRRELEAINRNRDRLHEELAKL
Cytochrome P450 3A4 (Homo sapiens), sequence (P08684 whole entry, looked up): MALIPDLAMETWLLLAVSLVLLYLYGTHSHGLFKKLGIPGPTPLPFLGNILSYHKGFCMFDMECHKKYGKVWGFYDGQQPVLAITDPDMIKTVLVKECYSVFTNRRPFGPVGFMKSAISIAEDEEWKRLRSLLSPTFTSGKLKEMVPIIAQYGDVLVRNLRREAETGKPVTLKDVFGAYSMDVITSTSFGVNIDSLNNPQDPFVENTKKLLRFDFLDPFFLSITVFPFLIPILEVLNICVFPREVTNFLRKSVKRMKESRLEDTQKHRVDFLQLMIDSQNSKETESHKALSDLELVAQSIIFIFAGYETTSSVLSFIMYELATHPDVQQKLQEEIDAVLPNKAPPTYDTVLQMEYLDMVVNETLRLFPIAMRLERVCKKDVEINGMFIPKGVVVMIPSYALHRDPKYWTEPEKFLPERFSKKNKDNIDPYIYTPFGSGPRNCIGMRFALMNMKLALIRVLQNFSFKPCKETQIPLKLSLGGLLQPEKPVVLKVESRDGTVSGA

For `C/C(=C\[C@H](C)C(=O)/C=C/CC1CC(=O)NC(=O)C1)[C@@H]1OC(=O)CCCC/C=C/[C@H](O)[C@@H](O)[C@@H]1C`, the Potency was 18.8 µM (active) in experiment [1]; 14.9 µM (active) in experiment [2]; 23.5 µM (active) in experiment [3]; 13.2 µM (active) in [4]; 11.8 µM (active) in experiment [5]. Moreover, the call in experiment [6] and in [7] was inactive. The Potency entry in experiment [8] and in [9] was “inactive” throughout.

Consider `C=C[C@]1(C)CC[C@@H]([C@H](C)C(=O)/C=C/C(C)(C)O)O1`, for which the Potency entry in experiment [1], in [2], in experiment [10], in [11], in experiment [5] and in experiment [8] was “inactive” each time. The Potency result in experiment [9] is “inactive”.

Consider `CN1CCc2cc3c(c4c2C1(C)C(=O)c1cc(O)ccc1-4)OCO3` (stereo not given), for which the Potency in experiment [4] is 1.48 µM (active). For the same molecule, the result in experiment [6] and in experiment [7] was inactive.

Consider `O[C@H]1C=C2[C@H]3CN(Cc4cc5c(cc43)OCO5)[C@H]2C[C@@H]1O`, for which the Potency in experiment [12] was 9.35 µM (active); in experiment [3], 5.26 µM (active); in experiment [5], 13.3 µM (active); in experiment [8], 5.29 µM (active). Further, the outcome in [6] and in experiment [7] was inactive.

In the case of `COc1cc(C2C3=C(Cc4cc5c(cc42)OCO5)C(=O)OC3)cc(OC)c1OC` (stereo not given), the Potency in experiment [12] is 0.0833 µM (active); in [3], 0.059 µM (active); in experiment [8], 9.41 µM (active); in experiment [9], 0.186 µM (active); in experiment [13] it was 0.0604 µM (active).

For the molecule `CC[C@@H](c1cc(OC)c(OC)cc1OC)[C@H](C)[C@@H](/C(C)=C/c1cc(OC)c(OC)cc1OC)c1cc(OC)c(OC)cc1OC`, the Potency entry in [14], in [10], in [11], in experiment [4] and in experiment [13] was “inactive” in each case. Further, the Potency in [12] is 14.8 µM (active) and 20.9 µM (active); in experiment [3] it was 16.6 µM (active); in experiment [8], 747 nM (active) and 1.88 µM (active). For the same molecule, the outcome in experiment [6] was inactive.

Consider `C=C[C@@](C)(O)CC[C@@H]1[C@@]2(C)CCCC(C)(C)[C@@H]2CC[C@@]1(C)O`, for which the Potency entry in experiment [15], in experiment [17], in experiment [11], in [5], in experiment [9] and in experiment [13] was “inactive” each time. In addition, the activity change, negative = inhibition in experiment [16] (at 57.5 µM (top of the series)) was -12.3% (inactive). Moreover, the max response in experiment [16] (measured here: cell count channel max response) is -15%; in [16] (measured here: lipid channel max response), -21.7%.

`C[C@H]1CCC2(OC1)O[C@H]1C[C@H]3[C@@H]4CC(=O)[C@]5(O)C[C@H](O)CC[C@@]5(C)[C@H]4CC[C@@]3(C)[C@H]1[C@H]2C` (stereo not given in full): the Potency entry in experiment [17], in [10] and in [11] was “inactive” in each case. Further, the outcome in experiment [7] was inactive.

Take `CC[C@H]1[C@@H](C)[C@@H](c2cc(OC)c(OC)cc2OC)[C@H](C)[C@@H](c2cc(OC)c(OC)cc2OC)[C@@]12C=C(OC)C(=O)C=C2OC`: the Potency in [1] was 21.1 µM (active); in [14], 23.6 µM (active); in experiment [2], 16.8 µM (active); in experiment [12], 9.35 µM (active).

Consider `C=C1C(=O)O[C@H]2[C@H]1CCC(C)=C1CC[C@@](C)(O)[C@@H]12`, for which the Potency in experiment [14] is 18.8 µM (active); in experiment [17], 18.8 µM (active); in experiment [2], 16.8 µM (active); in experiment [11] it was 16.7 µM (active); in experiment [12], 4.18 µM (active); in experiment [4], 26.4 µM (active). In experiment [13], the Potency is 42.8 µM (active). Further, the result in experiment [7] was inactive. Also, in experiment [9], the Potency entry is “inactive”.

Regarding `C=C1C[C@H]2O[C@@H]3[C@@H]4[C@H](CC[C@@](C)(O)[C@@H]42)[C@H](C)COC3(C)[C@@H](OC(=O)CCCCCCC)CC1=O` (stereo not given in full), the Potency in [14] was 18.8 µM (active); in experiment [17], 18.8 µM (active); in experiment [12], 13.2 µM (active).

With `CO[C@@H]1[C@H](O)[C@@H](C)O[C@@H](OC[C@@H]2C(C)OC(=O)/C=C/[C@H](C)C(O[C@@H]3O[C@H](C)CC4(OC(=O)O[C@@H]4C)C3O)[C@@H](C)CC(C)C(=O)/C=C/[C@H]3OC23)[C@@H]1OC` (stereo not given in full), the Potency result in experiment [1] is “inactive”. Further, the Potency is 18.8 µM (active) in experiment [14]; 16.8 µM (active) in experiment [10]; 20.9 µM (active) in experiment [3]; 16.6 µM (active) in [4]; 18.8 µM (active) in [5]; 14.9 µM (active) in experiment [8]. For the same molecule, in [13], the Potency is 42.8 µM (active).

As for `C/C1=C/[C@@H](C)[C@H](O)C/C=C/CC/C=C/C(=O)O[C@@H]1[C@H](C)C(=O)CCCC1CC(=O)NC(=O)C1`, the Potency in experiment [3] was 20.9 µM (active); in experiment [5] it was 18.8 µM (active). Besides, the molecule was classed as inactive in experiment [6]. Besides, the Potency result in experiment [8] is “inactive”.

Regarding `COc1cc2c(cc1OC)[C@@H](c1ccc3c(c1)OCO3)C(C)[C@@H](C)C2=O` (stereo not given in full), the Potency result in experiment [17], in experiment [2], in experiment [10], in experiment [11], in [5] and in [13] was “inactive” in each case. Moreover, the call in experiment [7] was inactive.

Regarding `C[C@@]12C(=O)OC(=O)[C@]1(C)[C@H]1CC[C@@H]2O1`, the molecule was classed as inactive in experiment [18]. The results for the Potency (in experiment [19] (parasite line A); in experiment [19] (parasite line B); in the experiment with DFO2036) were 3.98 µM (active), 3.16 µM (active) and 3.98 µM (active), respectively.

Consider `CN(CCOc1ccc(C[C@H](Nc2ccccc2C(=O)c2ccccc2)C(=O)O)cc1)c1ccccn1`, for which, in experiment [15], the Potency entry is “inactive”.

For `C=C1CCC2[C@](C)(CO)C(O)CC[C@]2(C)C1C/C=C1/C(=O)OCC1O` (stereo not given in full), the Potency result (in [15]; in the experiment on DFO2036) was “inactive” in each case. Further, the call in experiment [18] was inactive. The activity, negative = inhibition in experiment [19] (parasite line A) was -24.6% (inactive); in experiment [19] (parasite line B), -25.9% (inactive).

`CC(/C=C1\SC(=S)N(CC(=O)O)C1=O)=C\c1ccccc1`: in experiment [18], the result was inactive. Besides, the activity, negative = inhibition in experiment [19] (parasite line A) was -3.63% (inactive). For the same molecule, the Potency entry in the experiment with DFO2036 was “inactive”.
